D1 potentiator: potentiators of human D1 dopamine receptor | potentiation, % at 10 µM | 360,000 tested, 0.036% active | P21728 | HEK293 TREx D1 cells, calcium flux, dopamine EC20 potentiation; in the data active = potentiation above about 30%; also: 0% is about no effect
D1 antag: blocks dopamine activation of the human D1 receptor; HEK293 TREx D1 cells, calcium flux, dopamine EC80; active compounds read low; activity change, negative = inhibition, % at 10 µM; 360,000 tested, 3.2% active; in the data active = activity change below about -30%; also: % is scaled to controls: 0 for no effect and ±100 for the full control effect
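After overnight tetracycline induction at 30 C, force-coupled D1 HEK293 cells took up a no-wash calcium dye at room temperature. Compounds were added and monitored 180 s, and the response to EC80 dopamine was then recorded.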
TRHR agonist: activates the human TRH receptor; P34981; TRHR cells, calcium flux fluo-8, FDSS agonist mode; activation, % at 2 µM; 360,000 tested, 0.18% active; also: 0% is about no effect
Target sequence (P34981 whole entry, looked up): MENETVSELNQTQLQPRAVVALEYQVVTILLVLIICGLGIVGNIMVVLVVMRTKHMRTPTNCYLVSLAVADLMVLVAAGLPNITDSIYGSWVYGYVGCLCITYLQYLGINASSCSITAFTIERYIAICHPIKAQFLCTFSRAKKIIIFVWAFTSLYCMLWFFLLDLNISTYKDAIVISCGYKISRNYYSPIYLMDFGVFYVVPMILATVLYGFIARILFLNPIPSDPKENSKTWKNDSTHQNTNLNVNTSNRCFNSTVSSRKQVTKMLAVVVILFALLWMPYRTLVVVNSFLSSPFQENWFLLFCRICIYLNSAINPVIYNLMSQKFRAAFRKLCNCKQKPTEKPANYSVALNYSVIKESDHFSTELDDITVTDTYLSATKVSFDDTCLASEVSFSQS
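Agonist-mode FDSS calcium read (Ex 480/Em 530, 1 s cycles) in 1536-well TRHR cells with fluo-8 dye, after 10-cycle baseline and 23 nL compound addition; TRH at EC20 (10 nM final) added afterwards for the enhancer phase.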
TRHR enhancer: allosteric enhancers of human TRH receptor; TRHR cells, fluo-8 calcium fluorescence, EC20 TRH enhancement; enhancement, % at 2 µM; 360,000 tested, 0.66% active; in the data active = enhancement above about 30%; also: 0% is about no effect
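TRHR-expressing cells loaded with fluo-8 calcium dye were read kinetically (ex 480/em 530) during compound addition, then stimulated with an EC20 of TRH (10 nM final). Enhancement of the Gq-mediated intracellular calcium response was scored.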
D1 agonist: agonists of human D1 dopamine receptor; P21728; HEK293 T-REx D1 cells, calcium flux, agonist mode; activation, % at 2 µM; 360,000 tested, 1% active; also: 0% is about no effect
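Tetracycline-induced HEK293 TREx D1 cells, force-coupled to calcium signalling, were dye-loaded with a no-wash calcium kit. Compound was pin-added after a 10 s baseline. Fluorescence was read kinetically at 1 cycle/s for 180 s, with calcium rises flagged as agonism.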
The depositor's hits bear a star; . = no result shown; ! = not confirmed by another sample. In the library only some 4.6% were active in any assay of this set; here they are far more common. Rule as the data show it, unless noted: active = activation above about 30%; inactive = the rest.

SMILES | D1 potentiator | D1 antag | TRHR agonist | TRHR enhancer | D1 agonist
O=C(CNC(=S)N(Cc1ccc(F)cc1)C1CCCCC1)NCC1CCCO1 (stereo unspecified) | 3 | 2 | 0 | 0 | 3
COC(=O)c1cn(NC(=O)/C=C/c2ccc(OC)c(OC)c2)c(=O)c2ccccc12 | -11 | -74* | 1 | 0 | 0
Cc1cc(OCCCSc2nc(-c3ccc(C(C)(C)C)cc3)nc3cc(=O)[nH]n23)ccc1Cl | 4 | 6 | 0 | 4 | 0
Cc1c2cc(O)c(=O)cc-2oc2cc(O)c(O)cc12 | -3 | -4 | 3 | 6 | 34*!
O=C(O)CCN1CCOCC1 | -2 | -67* | 0 | 2 | 1
CC(NC(=O)c1ccc(NC(=O)c2nsc3ccccc23)cc1)c1ccccc1 (stereo unspecified) | -1 | 9 | 0 | 4 | 1
CCOc1ccc(CONS(=O)(=O)c2ccc(NC(C)=O)cc2)cc1Cl | -9 | -25 | 0 | -3 | 69*
CC(C)(C)c1ccc(C(=O)N2CC(=O)Nc3ccc(F)cc3C2c2ccc(F)cc2)cc1 (stereo unspecified) | 3 | 8 | 3 | -1 | 8
O=C(Nc1ccc(Cl)c(Cl)c1)C1CCCCC1 | -8 | -32* | 0 | -7 | 8
CN1CCN(S(=O)(=O)c2ccc(N3CCN(S(=O)(=O)/C=C/c4ccccc4)CC3)nc2)CC1 | -12 | -49* | 0 | 2 | 5
CCOC(=O)c1ccc(NC(=O)Cc2ccc(-n3c(CC)nc4cccnc43)cc2)cc1 | -3 | -14 | 2 | -1 | 6
CC(=O)C1=C(C)NC(SCC(=O)c2ccc(F)cc2)=C(C#N)C1c1ccco1 (stereo unspecified) | -1 | -1 | 0 | 6 | 7
S=C(NCc1ccccc1)NCc1ccccc1 | 2 | -52* | -1 | 4 | 17
CCOc1ccc(CCNC(=O)c2c(C)oc3ncn(CC(C)C)c(=O)c23)cc1 | -5 | -9 | -1 | 12 | 0
COc1ccc(C(=O)O)cc1Nc1nc2ccc(C)cc2n2cnnc12 | 1 | -5 | -1 | 4 | 1
CCc1nc(SCC(=O)N2CCCCCC2)c2c(=O)n(C)c(=O)n(C)c2n1 | 0 | -34* | 0 | 0 | 3
Nc1cc(C(Cl)=C(Cl)Cl)c(S(N)(=O)=O)cc1S(N)(=O)=O | -7 | -33* | -1 | -8 | 0
CCN1CCc2c(sc(NC(=O)CSc3ccccc3)c2-c2nc3ccccc3s2)C1 | -5 | -24 | 147* | -20 | 403*
Cc1ccc(S(=O)(=O)c2c(N)n(Cc3ccco3)c3nc4ccccc4nc23)cc1C | -4 | 2 | -1 | 3 | 92*
N#CC(c1ccc(Cl)cc1)c1ncc(C(F)(F)F)cc1Cl (stereo unspecified) | -4 | -51* | 0 | -1 | 25
COc1ccc(CN2C3CCCC2CC(NC(=O)/C=C/c2ccccc2)C3)cc1 (stereo unspecified) | -4 | -51* | -1 | -1 | 77*
CCN(CC)c1ccc2cc(S(=O)(=O)c3ccc(Cl)cc3)c(=O)oc2c1 | 21 | -7 | 110* | 7 | 272*
COc1ccc(N2C(=O)[C@@H]3[C@H](C2=O)[C@H](C(C)=O)N2c4ccccc4C=C[C@@H]32)cc1 | -8 | 0 | 0 | 6 | 1
O=C(CN1C(=O)COc2ccccc21)NCCc1ccc(Cl)cc1 | 1 | -15 | 0 | -7 | -2
CC1CCC2(CC1)SCC(=O)N2c1ccccc1 (stereo unspecified) | -5 | 13 | 0 | 1 | 1
SMILES | D1 potentiator | D1 antag | TRHR agonist | TRHR enhancer | D1 agonist
Cc1ccc(Cn2c(C)c(CNCc3ccccc3F)c(C(=O)O)c2C)cc1 | -2 | 15 | 0 | 1 | -1
Fc1ccc(C2CC(c3ccc(F)cc3)n3ncnc3N2)cc1 (stereo unspecified) | 2 | 1 | 1 | 12 | 2
CCOc1cccc2sc(N3CCN(C(=O)c4ccc5c(c4)CCCC5)CC3)nc12 | 13 | . | 0 | -3 | -1
O=C(C1CCN(CC2CC=CCC2)CC1)N(CCc1ccccc1)Cc1ccccc1 (stereo unspecified) | -3 | 4 | 1 | -6 | 3
CNC(=S)N1CCN(c2ccc(Cl)c(Cl)c2)CC1 | -7 | -31* | 1 | -1 | 10
CCOc1ccccc1N1CCN(Cc2cccc(OC)c2O)CC1 | -10 | -32* | 0 | -1 | -2
CCCN(C(=O)CCc1nc(-c2ccccc2F)no1)c1ccc(CC)cc1 | -2 | 3 | 0 | -12 | 9
O=C(Nc1scc(-c2cccs2)c1C(=O)O)c1cccs1 | -4 | -84* | 0 | -3 | 3
CCNc1nc(NCC)nc(Nn2cnnc2)n1 | -8 | -38* | 0 | 6 | 2
COc1ccc(Nc2cc(C)c3cc(NC(=O)c4cc(OC)cc(OC)c4)ccc3n2)cc1 | 2 | -4 | 1 | 8 | 4
O=C(Nc1cccc(Cl)c1)c1ccc2nc(Cc3ccccc3)oc2c1 | -1 | -3 | 1 | 0 | 8
O=C1CN(S(=O)(=O)c2ccc3c(c2)OCCO3)CCN1S(=O)(=O)c1c(F)cccc1F | 5 | 0 | -1 | -3 | 8
COc1cc(C(=O)OCC(=O)N2CCCC2)cc(OC)c1OC | -4 | -42* | 7 | -3 | 3
Cc1ccc(C)c(N2CCN(C(=O)c3ccc4c(=O)n(CCc5ccccc5)c(=O)[nH]c4c3)CC2)c1 | 4 | -30* | 0 | -1 | -1
CCN(CC)C(=O)c1cc(S(=O)(=O)N2CCCCC2)c[nH]1 | -3 | -36* | 1 | -1 | 8
CCc1ccc(CNC(=O)c2cnc3sc(N4CCOCC4)nn3c2=O)cc1 | -7 | 1 | 0 | -2 | 0
COc1ccc(Nc2c3c(nc4ccccc24)CCC3)cc1 | -11 | -26 | 1 | 4 | 8
Cc1ccccc1Nc1cccc2nonc12 | -7 | -5 | 10 | -3 | 40*
Cc1cc(C)c(OCC(=O)Nc2ccc3c(c2)OCO3)cc1C | 18 | 4 | -1 | -2 | 124*
COc1ccc(-n2nc(C(=O)Nc3ccc(Br)cc3C)c3c4ccccc4n(C)c3c2=O)cc1 | -2 | 4 | 1 | 0 | 1
CCOc1cc(C)c(C(C)C)cc1S(=O)(=O)n1cnc(C)c1 | -14 | -31* | 0 | 8 | 3
COc1ccc(OC)c(CNS(=O)(=O)c2cc(-c3onc(C)c3C)ccc2C)c1 | -7 | -38* | 0 | 1 | 2
Cc1ccc(C)c(NC(=O)Cn2cc(C(=O)c3cccs3)c3ccccc32)c1 | -3 | 6 | 2 | -4 | 7
